# Only some compounds are listed: those with a hit (about 10% of all), similar ones and a draw of the others.
# hNpr1 antagonist – human Npr1 receptor antagonism; 76,000 tested, 1.6% active; P16066; HEK293 hNpr1 GloSensor cGMP, ANP-stimulated luminescence; Potency, µM (top dose mostly 46.3 µM), without a hit: at the top dose activity change, negative = inhibition, most hits filed as inhibitors; calls by dose curve; also: nearly all actives have a fitted effect of over 60% in size
#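 HEK293 cells stably expressing human Npr1 and cGMP GloSensor pGS-40F, loaded 2 h with 2% GloSensor reagent, given compound 30 min at room temperature. Luminescence read before and 20 min after 0.1 nM hNppA.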
# NIH3T3 tox – cytotoxic compounds in NIH 3T3 cells; NIH 3T3 viability, CellTiter-Glo ATP luminescence, 48-72 h; 94,000 tested, 4.3% active; Potency, µM (top dose mostly 96.7 µM), inactives show at the highest dose activity change, negative = cytotoxicity, usual class: inhibitors; also: nearly all actives have a fitted effect of over 55% in size
#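 First NIH 3T3 cells are plated at 400 cells/well; next compound is pinned in; then plates incubate 48 or 72 hr at 37 °C; finally CellTiter-Glo is added and luminescence read after 10 min.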
# GPT2 inh – blocks human glutamate pyruvate transaminase 2; Potency, µM (top dose mostly 57.7 µM), for the others: at the top dose activity change, negative = inhibition, usual class: inhibitors; Q8TD30; Recombinant GPT2, coupled pyruvate oxidase/HRP Amplex Red fluorescence; 100,000 tested, 0.25% active; AID 1671188; also: nearly all actives have a fitted effect of over 60% in size
# Target sequence (Q8TD30 whole entry, looked up): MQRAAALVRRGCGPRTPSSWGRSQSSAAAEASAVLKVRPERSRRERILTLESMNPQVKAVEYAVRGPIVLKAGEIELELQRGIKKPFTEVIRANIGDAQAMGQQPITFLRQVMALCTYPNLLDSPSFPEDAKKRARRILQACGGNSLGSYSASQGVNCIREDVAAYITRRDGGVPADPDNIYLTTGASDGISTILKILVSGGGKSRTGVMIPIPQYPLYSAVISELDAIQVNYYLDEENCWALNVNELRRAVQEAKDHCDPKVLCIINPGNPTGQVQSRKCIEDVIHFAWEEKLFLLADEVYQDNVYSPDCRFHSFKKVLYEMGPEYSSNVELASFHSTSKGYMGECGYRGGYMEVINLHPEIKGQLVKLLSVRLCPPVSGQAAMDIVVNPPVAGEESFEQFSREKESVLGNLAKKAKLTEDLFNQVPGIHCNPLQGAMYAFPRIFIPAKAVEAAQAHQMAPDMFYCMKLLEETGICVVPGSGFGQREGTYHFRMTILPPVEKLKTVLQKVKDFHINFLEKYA
#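 Fluorescence read-out: pyruvate from GPT2 turnover coupled to pyruvate oxidase, HRP and Amplex Red (0.2mM ThPP, 0.2U/mL PO and HRP, 50uM Amplex final). Substrates 250uM a-KG, 2mM L-alanine; enzyme 10ng/uL; 30 min RT.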
# FLuc inh – inhibitors of firefly (Photinus pyralis) luciferase. P08659. purified P. pyralis luciferase, luminescence, biochemical. Potency, µM (series often up to 115 µM), hits mostly inhibitors. 76,000 tested, 2.5% active. AID 1347043; also: nearly all actives have a fitted effect of over 65% in size
#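 FLuc 10nM, D-luciferin 10uM, ATP 10uM, Mg acetate 10mM, Tris acetate pH 7.5, Tween/BSA; cpd qHTS; enzyme added last; CCD luminescence.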
# HEK293 tox – kills HEK 293 cells. Potency, µM (series often up to 115 µM), inactives show at the highest dose activity change, negative = cytotoxicity, actives largely listed as inhibitors. HEK 293 viability, ATP luminescence (CellTiter-Glo), 48-72 h. AID 1345083. 94,000 tested, 6.6% active; also: nearly all actives have a fitted effect of over 60% in size
#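 Luminescence from cellular ATP, measured with CellTiter-Glo, indicates HEK 293 viability. Cells plated at 250 cells/well are treated with compound for 48 or 72 hr at 37 degree Celsius before reagent addition.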
# Numbers without * were called inactive; i = inactive; ? = inconclusive; · = no result shown; ! = a repeat was not active; [ ] = remark or other dose. Unless noted, calls follow the shape of the dose curve; as a rule, active = well fitted curve in the direction sought with a large enough effect; inconclusive = small, poorly fitted or top-dose-only effect, or another doubt; inactive = no such curve, though single readings can be large; an effect the other way counts as inactive or inconclusive. % is scaled to controls: 0 for no effect and ±100 for the full control effect; potency is read from the fitted curve at half-maximal effect.
SMILES,hNpr1 antagonist,NIH3T3 tox,GPT2 inh,FLuc inh,HEK293 tox
CCCNC(=O)[C@@H]1Cc2cn(Cc3cccnc3)c3cccc(c23)[C@H](CC(C)C)N1,-2%[70.6 µM],89µM*,4%[88.5 µM],i,?
CCc1ccc(C(=O)Nc2ccc(-c3nnc4n3CCCC4)cc2)cc1,-2%,-4%,-12%,?,3%
CC(=O)c1cccc(NC(=O)O[C@@H]2CO[C@H]3[C@@H]2OC[C@@H]3Nc2nccc(-c3cccc(F)c3)n2)c1,?,?,-7%,?,35µM*
COc1ccc(-c2ccc3ncc(Nc4ccncc4)n3n2)cn1,-3%[70.6 µM],?,-14%[88.5 µM],i,100µM*
CC1(c2ccccc2)N(Cc2ncccn2)C(=O)OC12CCN(C(=O)Cc1ccc(Cl)cc1)CC2 (centres undefined),7%,?,1%,i,-12%
Cc1ccc(C(=O)NC2CCN(c3cnn(Cc4ccccc4)c(=O)c3)CC2)s1,-14%,?,-10%,i,?
COC(=O)N1CCN(Cc2ccccc2-c2ccc(C)c(Cl)c2)CC1,·,?,-12%,·,?
COC(=O)c1ccc(CN2C(=O)[C@@H]3C[C@@H](O)CN3C3(CN(Cc4ccccc4F)C3)C2=O)cc1,-20%,1%,4%,i,-1%
COc1ccccc1-c1cccc(CN2CCC(NC(=O)Nc3ccccc3)CC2)c1,·,18µM*,?,·,22µM*
N#Cc1ccc(CN2CCn3c(nn(-c4cccc(Cl)c4)c3=O)C2)cc1,·,?,i,·,?
COCC(=O)N1CCC2(CC1)OC(=O)N(Cc1ccc(O)cc1)C2(C)c1ccccc1 (centres undefined),4%[70.6 µM],?,1%[88.5 µM],i,i
CC1CCCN(C(=O)CN2CCCc3nc(-c4ccccc4)ncc3C2=O)C1 (centres undefined),-14%,-19%,4%,i,79µM*
CN1C(=O)C(CC(=O)NCC2CCN(Cc3ccc(F)cc3)CC2)=C2CCCCC21 (centres undefined),13%,-4%,i,i,1%
O=C1c2cnc(-c3cc(F)cc(F)c3)nc2OCCN1Cc1ccccc1,-8%[70.6 µM],?,i,45µM*,?
CN1CCN(C(=O)c2cc(COc3ccc(F)cc3F)on2)CC1c1ccccc1 (centres undefined),-21%,?,-11%,i,20µM*
O=C1c2cnc(-c3ccc(CO)cc3)nc2OCCN1Cc1ccc(F)cc1F,-16%[70.6 µM],?,-4%[88.5 µM],?,89µM*
O=C(Nc1ccccc1)N1CCCC(C(=O)N2CCC(c3nc4ncccc4[nH]3)C2)C1 (centres undefined),·,i,4%,·,i
CCC(C(=O)NC1CCN(c2cc(-c3ccc(OC)cc3)[nH]n2)CC1)c1ccccc1 (centres undefined),-3%,?,-27%,i,?
CCCN1CCN(C(=O)c2c(C)sc3ccn(CC(C)C)c(=O)c23)CC1,3%,i,i,i,-1%
COc1ccc2nc([C@H]3CCN(Cc4cccc(Cl)c4)C3)[nH]c2c1,?,?,-15%[88.5 µM],i,?
CC(C(=O)N1CCCN(c2cc(-c3ccc(Cl)cc3)[nH]n2)CC1)c1ccccc1 (centres undefined),?,35µM*,?,?,40µM*
COCCCNc1nc(-c2c(C)noc2C)cc2cc(C(C)C)oc12,-1%[70.6 µM],?,0%[88.5 µM],i,89µM*
CCOCCOC1CCN(C(=O)c2cccc3[nH]ccc23)CC1,-1%,i,i,35µM*,-2%
CC(C)Cn1c(=O)c(C(=O)NCc2ccc3c(c2)OCO3)nc2cccnc21,·,?,i,·,?
Cc1ccccc1CN1Cc2nc(-c3c(C)noc3C)ccc2OCC1=O,-1%[70.6 µM],?,-6%[88.5 µM],i,?
SMILES,hNpr1 antagonist,NIH3T3 tox,GPT2 inh,FLuc inh,HEK293 tox
CC(C)n1cnnc1CC1CCN(C(=O)Cc2c[nH]c3ccccc23)C1 (centres undefined),·,-18%,0%,·,-1%
Cc1ccccc1CN1CC2(COCC1=O)CN(c1ccc(C(F)(F)F)cn1)C2,-1%[70.6 µM],?,?,i,89µM*
Cc1nn(-c2ccc(F)cc2)c(Oc2ccc(F)cc2F)c1CCC(=O)NC(C)C,-6%,?,-14%,i,?
COc1cncc(Nc2cnc3ccc(-c4ccc(OC)c(OC)c4)nn23)c1,-12%[70.6 µM],20µM*,-3%[88.5 µM],i,63µM*
O=C(NCc1cccnc1)C1CCN(C(=O)c2ncn3c2COC(c2ccc(F)cc2)C3)CC1 (centres undefined),-2%,i,-4%,?,-4%
O=C(NCc1ccco1)N1CCc2nc3cc(-c4ccccc4Cl)[nH]n3c(=O)c2C1,-15%,?,-12%,14µM*,?
COCCN1CC(CO)C2(CCN(Cc3cccc(Cl)c3F)CC2)C1 (centres undefined),-7%,?,i,i,?
CC(C)CCN1CCOc2cc([S+](=O)([O-])Nc3cccnc3)ccc2C1,-19%[70.6 µM],28µM*,4%[88.5 µM],i,?
c1ccc(-c2cc3c(cn2)NCCN(Cc2ccccn2)C3)cc1,1%[70.6 µM],-19%[138 µM],2%[88.5 µM],i,?
CC(C)N1C[C@@H](CO)[C@H](c2nc(-c3cccnc3)no2)C1,3%,-6%,i,20µM*,?
O=C(c1ccc(-c2cncnc2)cc1)N1CCC(N[S+](=O)([O-])c2cccs2)CC1,·,-26%,i,·,-4%
CCOc1ccccc1CN1CCC2(CCN(C(=O)Cc3ccc(F)cc3)CC2)Oc2ccccc21,6%,?,i,i,35µM*
COc1ccc(Nc2ccnc(N3CCN(C(=O)Nc4ccccc4)CC3)n2)cc1,·,?,-5%,·,25µM*
COc1cc(OC)c(-c2nc3ccc(-c4ccc(OC)c(OC)c4OC)cc3o2)cc1OC,-21%,32µM*,?,i,?
CC(CN1c2ccccc2Sc2ccccc21)N(C)C (centres undefined),·,·,10µM*!,·,·
O=C1N[C@@H]2CCN(C(=O)c3ccc(-c4ccccc4)cc3)[C@@H]2C(=O)N1Cc1ccccc1,-3%[70.6 µM],112µM*,-12%[88.5 µM],?,?
O=C(c1ccc2nnc(-c3ccc(Cl)cc3)n2c1)N1CCN(Cc2ccccc2)CC1,·,28µM*,-36%,·,25µM*
CCOc1cc(C(=O)NC2CCN(c3cc(-c4ccc(F)cc4)[nH]n3)C2)cc(OCC)c1OCC (centres undefined),1%,25µM*,0%,i,35µM*
COc1cccc(CN2CCc3c(cc(C(=O)Nc4cc(C)ccc4C)n3C)C2)c1,-22%,?,-8%,32µM*,?
